Measurements reported in article PMC4336329 (PLoS ONE, 2015).
Hit rate of the full screen: of about 310,000 compounds, about 14,000 (4.5%) showed an effect of 50% or more. The effect is printed as a negative number. For the sample, strong results were picked, then their nearest neighbours and some compounds at random.

Biological target: human ether-à-go-go-related gene (hERG) potassium channel (human, UniProt Q12809)
Test: primary screen, population patch clamp on CHO cells stably expressing hERG; higher = less effect of the substance
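Note: peak tail current of the secondary pulse compared with the same well before compound.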

human ether-à-go-go-related gene (hERG) potassium channel, sequence (Q12809 whole entry, looked up): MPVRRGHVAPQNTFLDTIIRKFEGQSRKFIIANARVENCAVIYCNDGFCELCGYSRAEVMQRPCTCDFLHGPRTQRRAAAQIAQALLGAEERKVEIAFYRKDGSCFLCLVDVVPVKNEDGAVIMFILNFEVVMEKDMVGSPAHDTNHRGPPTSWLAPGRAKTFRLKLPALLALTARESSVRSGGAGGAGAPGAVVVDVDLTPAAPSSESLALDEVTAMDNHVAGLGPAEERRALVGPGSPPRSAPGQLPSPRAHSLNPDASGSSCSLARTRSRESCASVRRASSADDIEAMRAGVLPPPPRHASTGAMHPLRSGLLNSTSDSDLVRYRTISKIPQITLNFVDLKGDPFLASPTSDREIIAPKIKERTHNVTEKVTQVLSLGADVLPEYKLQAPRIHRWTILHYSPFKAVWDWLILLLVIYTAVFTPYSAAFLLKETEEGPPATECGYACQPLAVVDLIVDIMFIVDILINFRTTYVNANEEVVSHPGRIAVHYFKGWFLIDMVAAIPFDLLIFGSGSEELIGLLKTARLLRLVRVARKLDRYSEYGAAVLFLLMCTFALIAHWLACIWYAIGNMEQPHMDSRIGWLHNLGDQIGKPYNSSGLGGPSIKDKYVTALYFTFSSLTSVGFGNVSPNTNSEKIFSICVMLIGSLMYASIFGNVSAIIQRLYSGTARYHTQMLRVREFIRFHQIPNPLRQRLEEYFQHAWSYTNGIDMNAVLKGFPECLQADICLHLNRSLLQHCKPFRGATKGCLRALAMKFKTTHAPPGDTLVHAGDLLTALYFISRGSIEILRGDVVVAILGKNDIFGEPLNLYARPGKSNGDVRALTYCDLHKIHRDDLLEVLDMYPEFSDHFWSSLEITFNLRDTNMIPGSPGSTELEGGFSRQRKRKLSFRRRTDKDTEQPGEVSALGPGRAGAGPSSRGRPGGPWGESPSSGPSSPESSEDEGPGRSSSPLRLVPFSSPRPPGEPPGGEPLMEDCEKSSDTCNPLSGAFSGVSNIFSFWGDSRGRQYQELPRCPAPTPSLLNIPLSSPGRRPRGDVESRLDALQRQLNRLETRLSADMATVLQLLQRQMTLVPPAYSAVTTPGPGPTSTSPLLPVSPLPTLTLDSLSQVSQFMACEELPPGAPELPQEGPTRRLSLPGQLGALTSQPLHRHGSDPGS

| Structure (SMILES) | hERG current change (%, negative = inhibition) at 10uM [%] |
| --- | --- |
| CCCC(=O)Nc1cccc(NC(=O)c2ccc([N+](=O)[O-])cc2Cl)c1 | -14.5 |
| O=c1[nH]c2ccc(Cl)cc2c(-c2ccccc2)c1N1CCN(CCO)CC1 | -64.6 |
| CCOc1ccc(N2CC(C(=O)NCc3ccccc3)CC2=O)cc1 (stereo not shown) | -12.3 |
| COc1cc(C)c(Cl)cc1S(=O)(=O)NCCN1CCOCC1 | 15.9 |
| Cc1ccc(S(=O)(=O)NCC2CCC(C(=O)NCc3ccc4c(c3)OCO4)CC2)cc1 (stereo not shown) | -0.473 |
| Cc1cccc(CCNCc2cc3ccc(C)cc3[nH]c2=O)c1 | -77.3 |
| CN(C)[C@@H]1C(=O)C(C(N)=O)=C(O)[C@@]2(O)C(=O)C3=C(O)c4c(O)cccc4[C@@](C)(O)C3[C@H](O)C12.Cl (stereo partly shown) | -1.22 |
| CCN(CC(=O)NCc1ccc(Cl)cc1)C(=O)C(C)Sc1ccccc1 (stereo not shown) | -33.8 |
| O=S(Cc1cc(Oc2ccccc2)nc(-c2ccccc2)n1)c1ccccc1 (stereo not shown) | -7.69 |
| CC(OC(=O)Cc1c(F)cccc1Cl)C(=O)NC1(C#N)CCCCC1 (stereo not shown) | -22.4 |
| CC1CCCN(CCCNC(=O)c2cc3c(Cl)nc4ccccc4c3s2)C1 (stereo not shown) | -55.6 |
| Cc1ccc2nc(-c3ccccc3)nc(SC(C)C(=O)NCc3cccs3)c2c1 (stereo not shown) | 11.7 |
| CN(C)CCN(Cc1ccccc1)S(=O)(=O)c1ccc(-c2ccc(=O)[nH]n2)s1 | -67.4 |
| CCOC(=O)c1c(C)n(-c2ccccc2)c2ccc(O)cc12 | 13.8 |
| O=C1C(O)CC2c3ccccc3CC3(CCCC3)N12 (stereo not shown) | 6.83 |
| COc1ccc(C2=NC(C)(C)Cc3cc(OC)c(OC)cc32)cc1 | -44 |
| CC(=O)Nc1ccc(S(=O)(=O)Nc2nc3ccccc3nc2Nc2cccc(S(N)(=O)=O)c2)cc1 | 10.3 |
| COCCCNCCCOc1ccc(C)cc1Br.O=C(O)C(=O)O | -30.7 |
| O=C(Nc1nc2ccccc2n1CCN1CCCCC1)c1ccc(Cl)cc1 | -13.2 |
| COc1ccc(-n2c(Cc3cccn3C)nnc2SCC(=O)Nc2nc(C)cs2)cc1 | -6.16 |
| COc1ccc(C(C)=O)cc1COC(=O)CNC(=O)c1ccc(Cl)cc1 | -4.06 |
| CCOC(=O)c1c(NC(=O)CSc2nnnn2-c2ccccc2OCC)sc2c1CC(C)(C)NC2(C)C | -71.2 |
| Cc1ccc(C(=O)O/N=C(\N)Cc2ccc([N+](=O)[O-])cc2)c(Cl)c1 | -46.3 |

| Structure (SMILES) | hERG current change (%, negative = inhibition) at 10uM [%] |
| --- | --- |
| O=C(CCN1C(=O)/C(=C/c2ccc(F)cc2)SC1=S)Nc1cc([N+](=O)[O-])ccc1O | 15 |
| Nc1nc(CSC(=S)N2CCN(c3ccccc3)CC2)nc(Nc2ccccc2)n1 | 0.151 |
| O=C(NC1CCCCC1)C1CCC(CNS(=O)(=O)c2ccccc2)CC1 (stereo not shown) | 10.3 |
| CC(=O)N1CCc2cc(S(=O)(=O)CCC(=O)NCc3ccco3)ccc21 | 12.5 |
| N#C/C(=C/c1ccc(Sc2nc3ccccc3[nH]2)o1)c1ccccc1F | -7.86 |
| O=C(COc1ccccc1)NCC1(N2CCCCC2)CCCCC1 | -30 |
| OCCC1CN(CC2CC2)CCN1Cc1ccc(F)c(F)c1 (stereo not shown) | -25.5 |
| O=C(NCc1ccc(Cl)cc1)c1cccc(S(=O)(=O)N2CCCC2)c1 | -30.9 |
| O=C(NCCNC(=O)c1ccccn1)c1ccccc1 | 11.7 |
| COc1ccc(Nc2cc(C)nc3ccccc23)cc1.Cl | -36.5 |
| O=C(NCCCN1CCCC1=O)c1ccc(OCc2ccccc2)cc1 | -12.9 |
| Cl.O=C1c2cccc3cccc(c23)C(=O)N1CCN1CCN(CC(O)COCc2ccc(Cl)cc2)CC1 (stereo not shown) | -72.5 |
| COc1ccc(CC(=O)Nc2c(C(=O)N3CCN(c4ncccn4)CC3)oc3ccccc23)cc1 | -63.7 |
| O=C(O)Cn1c(SCCOc2ccccc2)nc2ccccc21 | 0.876 |
| CCN(CC(=O)Nc1c(C(=O)OC)[nH]c2ccc(C)cc12)c1ccc2c(c1)OCO2 | 2.19 |
| C=CCn1c(SCn2nnc3ccccc3c2=O)nnc1-c1ccc(F)cc1 | -28.9 |
| CCc1ccc(NC(=O)C2CCN(S(=O)(=O)c3cnc[nH]3)CC2)cc1 | 9.27 |
| O=C(Nc1ccc(O)c(-c2nc3ccccc3s2)c1)c1cccs1 | -9.79 |
| CCN1CCN(C(=O)c2ccc(OC)c(S(=O)(=O)Nc3ccc(C)cc3)c2)CC1 | -18.4 |
| COC(=O)C1=C(c2ccc(F)cc2OCc2ccccc2)C[C@@H]2CC[C@H]1N2C(=O)NCC1CC1 | -51.5 |
| CC(=O)Nc1cc2c(cc1Br)OCCO2 | 21.5 |
| CC1=C(C#N)C(=O)N(C2CCS(=O)(=O)C2)C(=O)/C1=C\c1ccco1 (stereo not shown) | 7.81 |
| O=C(O)c1cncc(Br)c1 | 27.3 |

| Structure (SMILES) | hERG current change (%, negative = inhibition) at 10uM [%] |
| --- | --- |
| CCN1CCN(c2c(Cl)cccc2NC(=O)c2ccc3nsnc3c2)CC1 | -49.5 |
| C#CCOc1ccc(/C=C2\SC(=S)N(Cc3cccnc3)C2=O)cc1 | 15.9 |
| CC(=O)n1cc(N(C(=O)CCl)c2ccc(C)cc2)c2ccccc21 | -5.35 |
| O=C(c1ccco1)N1CCN(Cc2cccc(C(F)(F)F)c2)CC1 | -5.15 |
| COc1ccc(-n2nc3c(N4CCC(C(=O)N5CCC(C)CC5)CC4)nnc(C)c3c2C)cc1 | -46.3 |
| Cc1cc(/C=C2\SC(=Nc3ccc(N4CCOCC4)cc3)N(C)C2=O)c(C)n1-c1cccnc1 | 11.3 |
| COc1ccc(OC)c(S(=O)(=O)N2CCC(C(=O)N3CCCCCC3)CC2)c1 | 5.45 |
| COc1ccc(-c2cc(C(=O)NCCCN3CCCC3=O)c3ccccc3n2)cc1OC | -64.7 |
| Nc1nnc(SCC(=O)Nc2cccc(S(=O)(=O)N3CCCCC3)c2)s1 | -12.8 |
| Cn1c(CN2CCCC2)nc2cc(NS(=O)(=O)c3ccc(Cl)cc3)ccc21 | -61.7 |
| Cl.N=c1n(Cc2ccc(Cl)cc2)c2ccccc2n1CC(O)COc1ccccc1 (stereo not shown) | -68.2 |
| O=C(NCCN1CCOCC1)c1cccc(S(=O)(=O)Nc2ccc(F)cc2)c1 | -5.27 |
| N=C1/C(=C/c2coc3ccccc3c2=O)C(=O)N=C2SC(c3ccco3)=NN12 | 12.8 |
| Oc1ccc(CN2CCN(Cc3ccccc3)CC2)c2cccnc12 | -13.9 |
| Cc1cccc(NC(=O)c2cc(-c3ccc(C)s3)nc3ccccc23)n1 | 5.03 |
| CCOc1ccc(CNC(=O)CN2C(=O)C(c3ccccc3)Oc3cccnc32)cc1 (stereo not shown) | -3.6 |
| CC(=O)c1cc2ccccc2oc1=O | 2.96 |
| CCOC(=O)C1=CCN(Cc2ccccc2)CC1.Cl | 12.8 |
| O=C(CCc1nnc2ccc(NCc3ccccc3)nn12)N1CCC2(CC1)OCCO2 | 14.4 |
| O=C(CSc1nc2ccccc2o1)NC(=O)NCc1ccccc1 | 8.99 |
| CC(=O)Nc1ccc(NC(=O)CSc2nnc(-c3cccnc3)o2)cc1 | 7.42 |
| COc1ccc(OC)c(CCNC(=O)Cn2nc(C)c3c(C)n(-c4ccc(C)cc4)nc3c2=O)c1 | -59 |
| CCC(=O)N(CCc1ccccc1C)Cc1cc2ccc(C)cc2[nH]c1=O | 9.02 |

| Structure (SMILES) | hERG current change (%, negative = inhibition) at 10uM [%] |
| --- | --- |
| O=[N+]([O-])c1nn(-c2ccc3c(c2)OCCO3)n(O)c1=NC1CCN(Cc2ccccc2)CC1 | -17.8 |
| CCOC(=O)c1c(NC(=O)CSc2nnc(CN3CCOCC3)n2C)sc2c1CCCC2 | -30 |
| Cc1ccc(NC(=O)CCN2CCOCC2)cc1C | 14.1 |
| Cc1ccccc1OCC(=O)NCCS(=O)(=O)N1CCN(c2ccc(F)cc2)CC1 | -66.6 |
| O=C(CSc1nc2ccccc2c(=O)n1CCCN1CCOCC1)Nc1cccc(S(=O)(=O)N2CCCCCC2)c1 | -72.2 |
| COc1ccc(C(=O)COC(=O)Cc2n[nH]c(=O)c3ccccc23)c(OC)c1 | 16.7 |
| O=C(Nc1cccc(Cl)c1)OCc1cncs1 | -2.42 |
| O=C(c1ccc(Cl)c(S(=O)(=O)Nc2ccc(F)cc2)c1)N1CCN(c2ccccn2)CC1 | -33.9 |
| Fc1ccc(-[n+]2nc(Nc3ccccc3)sc2-c2cccc(Cl)c2Cl)cc1.[Cl-] | 8 |
| Cc1ccccc1-c1nc2cc(NC(=O)C3CC3)ccc2o1 | 7.97 |
| Cc1nn(-c2ccccc2)c2nc(-c3ccncc3)cc(C(=O)NCc3ccco3)c12 | -66.6 |
| O=C(Cc1ccccc1)NC(NC(=O)Cc1ccccc1)c1cccc([N+](=O)[O-])c1 | 4.27 |
| CN1CCN(c2ccc(C(N)=O)cc2[N+](=O)[O-])CC1 | 7.57 |
| C=CCn1c(O)c(C(C)=NCC2CCCO2)c(=O)[nH]c1=O (stereo not shown) | -6.3 |
| COc1ccc(C(=O)N2CCC(C(=O)NC3CC3)CC2)cc1 | 4.25 |
| COc1ccc(CNC(=O)COC(=O)c2ccc(C)c(S(=O)(=O)N3CCOCC3)c2)cc1OC | 6.13 |
| COc1ccc(C(=O)NCC(=O)N/N=C/C=C/c2ccccc2)cc1OC | -93.6 |
| CCCCCC(=O)Nc1cccc(C2=NOC3(C2)C[C@H](C(N)=O)N(C(=O)CC)C3)c1 (stereo partly shown) | 6.18 |
| Nc1nc(NCCCN2CCOCC2)nc(Nc2ccc(Cl)cc2)c1[N+](=O)[O-] | 7.65 |
| Cc1cccc(C(=O)Nc2cccc(C(=O)Nc3cc(C)ccn3)c2)c1 | 7.29 |
| CC1(C)CC(=O)C=C(Nc2ccccc2NC(=O)c2cnccn2)C1 | -64.7 |
| CC(C)CC(C(=O)NCC1CCCO1)N(C(=O)Cn1nnc(-c2ccc(F)cc2)n1)c1cccc(C(F)(F)F)c1 (stereo not shown) | -0.701 |
